Drawing on PubChem BioAssay (NCATS), this text covers max response and Potency for 40 molecules.

Several values for one entry are separate records, joined by “and”; a condition that tells them apart may be missing. Equal values may be shown once. Records with an inconclusive call do not appear. A number with no mark means an inactive call. Activity calls are given as the source filed them. Calls follow the shape of the dose curve; as a rule, active = well fitted curve in the direction sought with a large enough effect; inconclusive = small, poorly fitted or top-dose-only effect, or another doubt; inactive = no such curve, though single readings can be large or run the other way.
% is scaled to controls: 0 for no effect and ±100 for the full control effect; potency is read from the fitted curve at half-maximal effect.

The assay in a line: qHTS Assay for Identifying Gametocytocidal Compounds (AID 743244).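 As to max response: actives lower the fluorescent signal which means gametocytes are killed.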 Conditions: P. falciparum 3D7 stage III-V gametocytes, alamarBlue, 72 h; max response: active compounds read low. From the text:
Malaria cases and deaths have dropped 50% in 29 countries since 2000 due to the combined effects of long-lasting insecticidal bednets, indoor residual spraying, and artemisinin-based combination therapies (ACTs). This success has raised hopes for malaria eradication and consequently stimulated interest in developing new reagents that block gametocyte transmission such as novel and safe gametocytocidal drugs. However, previous drug development efforts have focused primarily on the asexual parasites that cause symptoms, but not malaria transmission. Consequently, patients can remain infectious for weeks after the clearance of asexual parasites and clinical symptoms. To be transmitted from person to person via a mosquito, the parasites must switch from asexual to sexual development and produce male and female gametocytes. Malaria gametocytes consist of five stages (I, II, III, IV and V). The late stage gametocytes (III, IV and V) are difficult to be cultured in vitro and the long lifespan of mature gametocytes allows them being transmitted from host to mosquitoes unless they are completely eliminated by gametocytocidal agents. To identify gametocytocidal compounds which are capable of killing late stage P. falciparum gametocytes, a high throughput gametocyte viability assay was employed. This assay uses oxidoreduction indicator, alamarBlue, as a general measure of metabolic activity of gametocytes. Within live cells, the nonfluorescent resazurin is reduced to resorufin, a bright red fluorescence dye. Fluorescence decreases upon treatment of gametocytocidal compounds. P. falciparum gametocyte (3D7 strain) was used in this study.
The 1536-well gametocycidal viability assay was based on the previous method of Tanaka et al. Stage III-V gametocytes were tested against three compound libraries, including 4265 compounds from NCGC pharmaceutical collection, 400 from Malaria Box library, and 550 from an internal collection of kinase inhibitors. Briefly, 2.5 ul/well incomplete medium was dispensed into each well of 1,536-well plates using the Multidrop Combi followed by 23 nl compound transferring using the NX-TR Pintool (WAKO Scientific Solutions, San Diego, CA). Then, 2.5 ul/well of gametocytes was dispensed with a seeding density of 20,000 cells/well using the Multidrop Combi. The assay plates were incubated for 72 h at 37C with 5% CO2. After addition of 5 ul/well of 2X AlamarBlue dye (Life Technologies, cat. no. DAL1100), the plates were incubated for 24 h at 37C with 5% CO2 and then were read in a fluorescence detection mode (Ex = 525 nm, Em = 598 nm) on a ViewLux plate reader (PerkinElmer).
A general note: qHTS replaces the single test concentration by a dilution series.
With `CCCC[N+]1(C)[C@@H]2CC(OC(=O)[C@H](CO)c3ccccc3)C[C@H]1[C@@H]1O[C@@H]12` (stereo not given in full), the max response is 5.95%.

As to `CN1C(=O)CN=C(c2ccccc2)c2cc(Cl)ccc21`, the max response was -5.96%.

For `CC(Cc1ccccc1)NCc1ccccc1Cl` (stereo not given), the max response is 9%. On the same count and under the same terms, in the case of `NC(N)=NC(=O)c1nc(Cl)c(N)nc1N` it was 25%. In the case of `CCC1(c2cnc[nH]2)Cc2ccccc2C1`, the max response was -21.2%.

`Cc1c(C)c2c(c(C)c1OC(=O)CCC(=O)OCCO)CC[C@@](C)(CCC[C@H](C)CCC[C@H](C)CCCC(C)C)O2`: the max response was -0.873%.

Take `C[C@@H]1CN(C2CCC(C#N)(c3ccc(F)cc3)CC2)CC[C@]1(C(=O)O)c1ccccc1` (stereo not given in full): the max response was -3.29%. `CN1C[C@H](C(=O)N[C@]2(C)O[C@@]3(O)[C@@H]4CCCN4C(=O)[C@H](Cc4ccccc4)N3C2=O)C[C@@H]2c3cccc4[nH]cc(c34)C[C@H]21`: the Potency is 2.35 µM (active). As to `Cc1nnc2n1-c1sc(CCc3ccc(CC(C)C)cc3)cc1C(c1ccccc1Cl)=NC2C` (stereo not given), the max response is -7.02%. The same measure, in the same setting: the figure for `C[N+](C)(C)CCCCCCCCCC[N+](C)(C)C` is -0.962%.

Take `CNC(=O)NC(O)C(Cl)(Cl)Cl` (stereo not given): the max response was 8.2%.

Regarding `CN(C)CCc1c[nH]c2ccccc12`, the max response is 16.8%.

As to `CC(C)[N+](C)(CCC(C(N)=O)(c1ccccc1)c1ccccc1)C(C)C`, the max response was 0.0209%.

`CCCCCCCCCCCCCCCC[n+]1ccccc1`: the Potency is 7.08 µM (active). For the molecule `O=C(O)CCCCCCNC1c2ccccc2CCc2ccccc21`, the max response is -6.01%. Still for that read-out and setting: the figure for `CC(C)NCC(O)c1ccc(N)c(C#N)c1` (stereo not given) is 9.7%; for `C[C@H]1C(=O)O[C@@H]2CCN3CC=C(COC(=O)[C@](C)(O)[C@]1(C)O)[C@H]23` it is 14.3%; for `O=C(O)c1ccccc1Nc1cc(Cl)ccc1C(=O)O` it is 32.7%. On to `COc1cccc2c1C(=O)c1c(O)c3c(c(O)c1C2=O)C[C@@](O)(C(=O)CO)C[C@@H]3O[C@H]1C[C@H](N)[C@H](O[C@@H]2CCCCO2)[C@H](C)O1`, for which the Potency is 22.4 µM (active).

On to `Cc1ncc2n1-c1ccc(Cl)cc1C(c1ccccc1F)=NC2`, for which the max response was -2.43%. For `c1ccc2nc(N3CCNCC3)ccc2c1`, the max response is -4.39%. Same read-out and setting: the figure for `C#C[C@]1(O)CC[C@H]2[C@@H]3CCC4=CC(=O)CCC4=C3C=C[C@@]21CC` is -5.06%; for `Cc1nc2ccccc2c(=O)n1-c1ccccc1Cl` it is 1.05%. Take `CC(C(O)c1ccccc1)N(C)CCOC(c1ccccc1)c1ccccc1` (stereo not given): the Potency was 5.01 µM (active). Turning to `N#Cc1nn(-c2c(Cl)cc(C(F)(F)F)cc2Cl)c(N)c1S(=O)C(F)(F)F` (stereo not given), the max response was 6.82%. In the case of `C[N+](C)(C)CCOC(=O)C(O)(c1ccccc1)c1ccccc1`, the max response was -1.74%. Take `NC(N)=N/N=C/c1c(Cl)cccc1Cl`: the Potency is 3.55 µM (active). For `CC[C@H]1C[C@@H]2C[C@H]3c4[nH]c5ccc(OC)cc5c4CCN(C2)[C@@H]13`, the max response is 5.97%. In the case of `CN(C)CCc1c[nH]c2ccc(O)cc12`, the max response is -10.2%.

For the molecule `O=C(O)Cc1ccccc1`, the max response is -12.8%. Consider `CC(C)C(Br)C(=O)NC(N)=O` (stereo not given), for which the max response was 6.08%. Same read-out and setting: the figure for `COc1ccc2c(C(=O)c3ccc(Cl)cc3)c(C)n(CC(=O)O)c2c1` is 36.2%. For `CC[C@H]1CN2CCc3cc(OC)c(OC)cc3[C@@H]2C[C@@H]1C[C@H]1NCCc2cc(OC)c(OC)cc21`, the Potency was 1.41 µM (active). Turning to `C[C@]12CC[C@H]3[C@@H](CCC4=CC(=O)CC[C@@H]43)[C@@H]1CC[C@@H]2O`, the max response is -13.9% and -1.26%. On the same count and under the same terms, in the case of `O=C1CC2(CCCC2)CC(=O)N1CCCCN1CCN(c2ncccn2)CC1` it was 13.6%.

For `CNC(C)Cc1ccccc1OC` (stereo not given), the max response is 0.178%.

As for `CCS(=O)(=O)C(C)(C)S(=O)(=O)CC`, the max response was 4.59%. Turning to `CCCCC1C(=O)NC(=O)N(C2CCCCC2)C1=O` (stereo not given), the max response was -2.42%. Same read-out and setting: the figure for `O=C1NCN(c2ccccc2)C12CCN(CCCOc1ccc(F)cc1)CC2` is 0.637%. Take `O=C1NC2CCCCN2C12CCN(CCCN1c3ccccc3CCc3ccc(Cl)cc31)CC2` (stereo not given): the Potency is 22.4 µM (active).
